# From the supplement of paper PMC10849652
# The full data set covers some 7,900 targets. This sample favours those with a hit. About 0.6% of all pairs of compound and target were hits. Unmarked numbers belong to inactive results.
# Tests used:
# Assay in all cases: log2 fold change, soluble protein after heating vs DMSO (PISA); higher = thermal stabilisation; K562 cells, 10 uM, 30 min; active = over 0.2 and 3.5 SD of the protein, either way, in both replicates (recomputed)
# [1] = compound: CC1=C(C=C(C=C1)NC(=O)C2=CC(=CC=C2)C(C)(C)C#N)NC3=CC4=C(C=C3)N=CN(C4=O)C
# In short: (§1)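 K562 cells (2×10^6 cells/mL) were treated with 10 μM compound for 30 min, and aliquots were heated for 3 min over 48°C-58°C. Pooled aliquots were extracted in PBS with 0.5% NP-40 at 4°C, and the supernatant after 21,000xg for 90 min was measured by TMTpro 16plex LC-MS/MS with channel sums equalised. Reported thermal stability, relative to control samples and from duplicates, is a log2 fold change.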
# [2] = compound: CC1=C(C=C(C=C1)NC(=O)C2=CC(=CC=C2)N(C)C)NC(=O)C3=CC=C(C=C3)O
# In short: as §1
# [3] = compound: CC1=CC=C(C=C1)SC2=C3C=C(SC3=CN=C2)C(=O)N
# In short: as §1
# [4] = compound: CC1=NC(=CC=C1)C2=C(N=C(N2)C(C)(C)C)C3=CC4=NC=CN=C4C=C3
# In short: as §1
# Nexturastat A = compound: CCCCN(Cc1ccc(C(=O)NO)cc1)C(=O)Nc1ccccc1 [Nexturastat A]
# In short: as §1
# vemurafenib = compound: CCCS(=O)(=O)Nc1ccc(F)c(C(=O)c2c[nH]c3ncc(-c4ccc(Cl)cc4)cc23)c1F [vemurafenib]
# In short: as §1
# [5] = compound: CCCS(=O)(=O)Nc1ccc(F)c(C(=O)c2c[nH]c3ncc(Cl)cc23)c1F
# In short: as §1
# [6] = compound: CCCc1cc(C)[nH]c(=O)c1CNC(=O)c1cc(-c2ccnc(N3CCN(C)CC3)c2)cc2c1cnn2C(C)C
# In short: as §1
# givinostat = compound: CCN(CC)Cc1ccc2cc(COC(=O)Nc3ccc(C(=O)NO)cc3)ccc2c1 [givinostat]
# In short: as §1
# barasertib = compound: CCN(CCCOc1ccc2c(Nc3cc(CC(=O)Nc4cccc(F)c4)[nH]n3)ncnc2c1)CCOP(=O)(O)O [barasertib]
# In short: as §1
# UniProt Q9BUP3, sequence (Q9BUP3 whole entry, looked up): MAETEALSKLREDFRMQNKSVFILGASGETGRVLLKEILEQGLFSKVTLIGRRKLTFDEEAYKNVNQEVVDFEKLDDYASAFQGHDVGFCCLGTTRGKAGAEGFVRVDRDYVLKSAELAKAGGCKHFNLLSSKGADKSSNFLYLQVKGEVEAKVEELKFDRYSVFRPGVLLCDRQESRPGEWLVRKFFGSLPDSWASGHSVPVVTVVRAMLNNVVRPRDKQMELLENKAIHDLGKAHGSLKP
# UniProt P36969, sequence (P36969 whole entry, looked up): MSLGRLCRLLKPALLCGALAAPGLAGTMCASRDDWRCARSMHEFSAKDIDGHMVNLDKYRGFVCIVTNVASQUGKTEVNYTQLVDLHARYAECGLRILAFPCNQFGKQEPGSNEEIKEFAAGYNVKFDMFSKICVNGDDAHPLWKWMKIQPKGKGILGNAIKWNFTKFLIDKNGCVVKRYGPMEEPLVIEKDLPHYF
# UniProt P09211, sequence (P09211 whole entry, looked up): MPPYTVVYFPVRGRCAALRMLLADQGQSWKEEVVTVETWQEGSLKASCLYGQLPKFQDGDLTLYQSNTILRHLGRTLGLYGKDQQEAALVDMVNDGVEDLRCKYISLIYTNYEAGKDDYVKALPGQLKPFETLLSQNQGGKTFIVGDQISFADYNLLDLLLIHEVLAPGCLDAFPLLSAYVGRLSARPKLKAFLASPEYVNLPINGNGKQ
# UniProt Q9UK99, sequence (Q9UK99 whole entry, looked up): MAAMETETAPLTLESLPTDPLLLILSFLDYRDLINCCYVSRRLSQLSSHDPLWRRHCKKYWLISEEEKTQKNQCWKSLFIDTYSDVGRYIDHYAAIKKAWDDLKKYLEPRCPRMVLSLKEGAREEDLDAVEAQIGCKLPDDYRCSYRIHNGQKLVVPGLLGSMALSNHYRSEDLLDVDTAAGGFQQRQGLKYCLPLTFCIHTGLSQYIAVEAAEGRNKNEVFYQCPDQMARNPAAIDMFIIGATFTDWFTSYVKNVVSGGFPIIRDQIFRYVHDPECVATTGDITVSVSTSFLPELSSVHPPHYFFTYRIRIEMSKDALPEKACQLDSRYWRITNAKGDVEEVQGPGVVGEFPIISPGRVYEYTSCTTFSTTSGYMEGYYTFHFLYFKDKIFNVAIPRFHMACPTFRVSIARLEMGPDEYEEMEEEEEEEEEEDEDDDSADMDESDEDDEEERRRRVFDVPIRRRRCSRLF
# UniProt P15586, sequence (P15586 whole entry, looked up): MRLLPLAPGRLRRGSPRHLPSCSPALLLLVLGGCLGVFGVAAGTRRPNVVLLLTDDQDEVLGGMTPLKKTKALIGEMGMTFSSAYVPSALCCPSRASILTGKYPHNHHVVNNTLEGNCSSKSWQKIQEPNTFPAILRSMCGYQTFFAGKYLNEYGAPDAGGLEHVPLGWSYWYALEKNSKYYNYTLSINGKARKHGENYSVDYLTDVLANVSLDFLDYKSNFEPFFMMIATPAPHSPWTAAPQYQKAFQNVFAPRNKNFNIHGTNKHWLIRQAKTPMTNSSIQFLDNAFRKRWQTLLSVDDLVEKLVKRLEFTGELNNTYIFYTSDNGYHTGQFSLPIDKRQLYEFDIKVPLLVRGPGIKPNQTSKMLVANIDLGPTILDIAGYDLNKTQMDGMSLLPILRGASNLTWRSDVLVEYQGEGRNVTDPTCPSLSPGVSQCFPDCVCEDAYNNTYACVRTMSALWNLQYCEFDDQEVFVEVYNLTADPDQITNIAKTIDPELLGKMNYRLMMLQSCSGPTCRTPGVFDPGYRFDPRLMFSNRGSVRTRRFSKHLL
# UniProt P14324, sequence (P14324 whole entry, looked up): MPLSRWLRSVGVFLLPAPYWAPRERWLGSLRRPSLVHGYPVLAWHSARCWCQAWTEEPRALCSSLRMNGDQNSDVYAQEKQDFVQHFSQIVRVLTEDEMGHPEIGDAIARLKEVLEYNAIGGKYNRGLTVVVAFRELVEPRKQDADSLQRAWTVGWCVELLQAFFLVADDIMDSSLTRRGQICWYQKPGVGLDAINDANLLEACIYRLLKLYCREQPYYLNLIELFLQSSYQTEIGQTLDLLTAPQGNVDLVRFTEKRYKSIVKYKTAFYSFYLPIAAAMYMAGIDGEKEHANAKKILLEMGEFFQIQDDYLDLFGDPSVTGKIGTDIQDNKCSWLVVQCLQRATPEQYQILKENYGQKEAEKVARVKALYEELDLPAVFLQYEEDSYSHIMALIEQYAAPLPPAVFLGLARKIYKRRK
# UniProt Q9P2H3, sequence (Q9P2H3 whole entry, looked up): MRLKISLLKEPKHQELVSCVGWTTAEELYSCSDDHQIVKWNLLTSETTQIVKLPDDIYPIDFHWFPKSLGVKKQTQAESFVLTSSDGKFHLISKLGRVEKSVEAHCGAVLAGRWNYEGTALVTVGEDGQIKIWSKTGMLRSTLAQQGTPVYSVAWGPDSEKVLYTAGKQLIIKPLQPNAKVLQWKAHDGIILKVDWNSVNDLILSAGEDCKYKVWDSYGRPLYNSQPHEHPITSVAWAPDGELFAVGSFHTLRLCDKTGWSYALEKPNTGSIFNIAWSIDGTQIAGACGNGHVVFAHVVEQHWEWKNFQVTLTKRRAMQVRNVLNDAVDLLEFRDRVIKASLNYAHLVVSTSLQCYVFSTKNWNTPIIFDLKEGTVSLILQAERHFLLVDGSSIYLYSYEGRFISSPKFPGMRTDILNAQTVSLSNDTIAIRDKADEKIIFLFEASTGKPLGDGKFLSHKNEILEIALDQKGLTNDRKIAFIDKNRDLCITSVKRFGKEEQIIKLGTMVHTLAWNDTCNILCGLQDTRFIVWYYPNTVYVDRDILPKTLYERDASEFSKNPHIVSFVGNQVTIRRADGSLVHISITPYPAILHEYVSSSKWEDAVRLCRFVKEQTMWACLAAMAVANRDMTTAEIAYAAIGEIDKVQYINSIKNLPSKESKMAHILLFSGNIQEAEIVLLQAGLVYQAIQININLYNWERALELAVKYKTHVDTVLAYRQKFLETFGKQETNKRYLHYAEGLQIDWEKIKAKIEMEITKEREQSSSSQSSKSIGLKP
# UniProt O14526, sequence (O14526 whole entry, looked up): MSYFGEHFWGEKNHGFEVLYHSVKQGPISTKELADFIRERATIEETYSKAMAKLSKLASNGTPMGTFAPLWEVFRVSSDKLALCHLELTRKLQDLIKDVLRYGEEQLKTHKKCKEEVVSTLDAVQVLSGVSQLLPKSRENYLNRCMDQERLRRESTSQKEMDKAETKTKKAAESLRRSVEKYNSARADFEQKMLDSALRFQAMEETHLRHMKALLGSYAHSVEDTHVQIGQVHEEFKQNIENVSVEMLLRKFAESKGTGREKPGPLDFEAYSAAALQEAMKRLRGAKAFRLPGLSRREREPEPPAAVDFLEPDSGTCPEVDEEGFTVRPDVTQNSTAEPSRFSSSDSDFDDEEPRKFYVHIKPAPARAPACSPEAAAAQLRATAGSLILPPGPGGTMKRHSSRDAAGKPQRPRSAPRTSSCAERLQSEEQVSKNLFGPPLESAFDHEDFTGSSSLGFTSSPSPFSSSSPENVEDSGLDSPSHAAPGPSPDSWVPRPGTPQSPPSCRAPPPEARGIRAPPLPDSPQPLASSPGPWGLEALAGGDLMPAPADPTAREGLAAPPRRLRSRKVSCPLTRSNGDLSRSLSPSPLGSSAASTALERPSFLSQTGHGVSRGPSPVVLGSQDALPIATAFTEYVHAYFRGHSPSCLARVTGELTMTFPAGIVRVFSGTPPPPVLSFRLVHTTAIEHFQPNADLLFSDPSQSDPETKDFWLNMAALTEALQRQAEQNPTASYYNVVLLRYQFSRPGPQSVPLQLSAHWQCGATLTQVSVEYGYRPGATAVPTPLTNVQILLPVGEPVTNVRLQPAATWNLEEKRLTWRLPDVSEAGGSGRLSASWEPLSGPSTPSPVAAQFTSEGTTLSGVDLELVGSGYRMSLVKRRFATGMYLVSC
# UniProt Q9UQC2, sequence (Q9UQC2 whole entry, looked up): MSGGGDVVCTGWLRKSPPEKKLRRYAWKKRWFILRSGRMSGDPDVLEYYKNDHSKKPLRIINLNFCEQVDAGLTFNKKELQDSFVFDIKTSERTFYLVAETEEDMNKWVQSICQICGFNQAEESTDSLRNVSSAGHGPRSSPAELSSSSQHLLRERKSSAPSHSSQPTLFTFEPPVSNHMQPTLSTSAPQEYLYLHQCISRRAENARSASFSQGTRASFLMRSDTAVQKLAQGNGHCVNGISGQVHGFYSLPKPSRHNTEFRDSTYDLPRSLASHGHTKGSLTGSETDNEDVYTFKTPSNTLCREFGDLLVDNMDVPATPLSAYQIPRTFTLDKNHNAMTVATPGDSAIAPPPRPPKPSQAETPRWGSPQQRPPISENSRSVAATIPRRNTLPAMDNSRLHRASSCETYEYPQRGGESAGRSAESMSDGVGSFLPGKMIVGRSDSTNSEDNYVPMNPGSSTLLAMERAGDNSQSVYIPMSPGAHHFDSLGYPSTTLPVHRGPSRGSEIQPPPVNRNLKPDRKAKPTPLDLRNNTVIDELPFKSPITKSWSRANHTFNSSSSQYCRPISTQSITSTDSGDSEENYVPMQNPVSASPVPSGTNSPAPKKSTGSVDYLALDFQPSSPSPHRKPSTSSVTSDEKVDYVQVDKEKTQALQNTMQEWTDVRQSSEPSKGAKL
# UniProt P09105, sequence (P09105 whole entry, looked up): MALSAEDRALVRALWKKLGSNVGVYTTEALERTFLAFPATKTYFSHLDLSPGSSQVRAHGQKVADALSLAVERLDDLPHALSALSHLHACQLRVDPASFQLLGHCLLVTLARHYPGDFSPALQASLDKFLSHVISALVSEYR
# UniProt Q9Y324, sequence (Q9Y324 whole entry, looked up): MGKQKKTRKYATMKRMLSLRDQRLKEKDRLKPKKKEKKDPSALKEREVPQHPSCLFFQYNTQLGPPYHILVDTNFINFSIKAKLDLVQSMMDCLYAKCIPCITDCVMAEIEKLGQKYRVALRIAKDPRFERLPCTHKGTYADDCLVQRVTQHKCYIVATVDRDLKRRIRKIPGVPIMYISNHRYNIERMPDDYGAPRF
Target,log2 fold change [1],log2 fold change [2],log2 fold change [3],log2 fold change [4],log2 fold change (Nexturastat A),log2 fold change (vemurafenib),log2 fold change [5],log2 fold change [6],log2 fold change (givinostat),log2 fold change (barasertib)
GAB2 (UniProt Q9UQC2),-0.053,-0.21,0.022,0.077,0.075,-0.071,-0.349,0.099,0.101,–
FDPS (UniProt P14324),-0.061,-0.068,0.109,-0.077,0.068,0.034,-0.001,-0.005,0.156,0.081
GPX4 (UniProt P36969),-0.005,-0.068,0.095,0.06,-0.151,-0.019,0.005,-0.027,-0.451 (active),-0.012
GCLM (UniProt P48507),0.044,-0.04,0.019,0.057,-0.006,0.1,0.099,0.002,0.074,0.066
H1FX (UniProt Q92522),0.081,-0.059,-0.106,-0.222,0.278,-0.083,-0.077,0.176,-0.034,-0.129
HBQ1 (UniProt P09105),0.053,-0.14,0.025,0.052,-0.028,-0.013,0.004,-0.012,-0.043,0.038
GATD1 (UniProt Q8NB37),0.054,-0.041,-0.023,-0.108,0.067,-0.047,-0.06,0.021,0.013,0.024
FBXO3 (UniProt Q9UK99),-0.042,-0.08,0,-0.018,-0.043,-0.089,-0.025,-0.057,0.049,-0.043
HNRNPF (UniProt P52597),0.076,-0.005,-0.032,-0.017,0.036,0.106,0.101,0.027,0.051,0.047
FKBP3 (UniProt Q00688),0.024,0,0.009,0.122,-0.002,-0.015,-0.041,-0.013,-0.023,-0.02
HMGB3 (UniProt O15347),-0.012,0,0.006,0.011,-0.014,-0.083,0.011,0.202,-0.016,-0.008
FCHO1 (UniProt O14526),0.103,-0.023,0.004,-0.016,0.053,0.254,0.037,-0.003,0.073,–
GABPA (UniProt Q06546),-0.007,-0.011,0.064,0.039,0.008,0.062,0.09,-0.004,0.17,0.022
FANCD2 isoform 1 (UniProt Q9BXW9),0.003,-0.007,0.027,-0.035,-0.09,0.033,0.099,-0.031,0.017,0.043
FOXO3 (UniProt O43524),0.247,-0.039,0.037,0.119,0.024,-0.023,0.017,-0.159,0.012,–
GLRX3 (UniProt O76003),0.007,-0.033,0.02,0.028,-0.049,0.024,0.139,0.014,0.01,0.054
HLTF (UniProt Q14527),0.04,-0.014,-0.056,0.038,0.019,0.047,0.048,0.109,0.018,0.007
GTF2B (UniProt Q00403),-0.018,-0.092,0.097,0.097,-0.031,0.104,0.167,0.017,0.058,0.044
GSTP1 (UniProt P09211),0.006,-0.003,0.008,0.008,-0.108,0.022,-0.006,-0.1,-0.019,0.023
HTATIP2 isoform 3 (UniProt Q9BUP3),0.065,-0.093,0.011,-0.007,-0.14,0.057,0.039,0.059,0.012,0.041
GCC2 (UniProt Q8IWJ2),-0.004,-0.012,-0.016,-0.031,0.322 (active),0.025,0.01,0.073,0.05,-0.037
IFT80 isoform 3 (UniProt Q9P2H3),-0.023,0.038,0.004,0.005,-0.021,-0.042,0.039,-0.013,-0.104,-0.004
GYS1 (UniProt P13807),0.057,-0.04,-0.068,-0.13,0.515,0.052,-0.01,0.091,0.108,-0.033
FCF1 (UniProt Q9Y324),0.017,-0.011,-0.114,-0.187,0.271,-0.139,-0.167,0.324,–,–
GNS (UniProt P15586),-0.021,0.112,0.044,0.026,-0.03,0.023,-0.005,0.003,0.011,-0.004
ICMT (UniProt O60725),-0.048,-0.085,-0.079,0.072,-0.204,0,-0.103,0.064,-0.037,0.022
GCDH (UniProt Q92947),-0.017,-0.004,0.014,0.009,-0.007,0,0.002,0.009,0.004,0.005
GSTO1 (UniProt P78417),-0.031,0.002,0.03,0.03,-0.121,0.02,0.017,0.15,-0.043,0.016
